Laboratory results taken from PubChem BioAssay (NCI).
Compounds without any hit were thinned out: in the full panel of roughly 83,000, 20% have a hit.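 Single-concentration screen, 48 h exposure, 96-well plates. Endpoint: percent growth. Below 10 = active.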 A number with no mark means an inactive call. Activity calls are given as the source filed them.

system: NCI-H460 lung; test: NCI-60 one-dose screen, 48 h (100 = growth as untreated, 0 = no growth, -100 = all killed); conditions: 10 µM unless noted
Procedure: Growth inhibition of the NCI-H460 human Non-Small Cell Lung tumor cell line is measured as a screen for anti-cancer activity. Cells are grown in 96 well plates and exposed to the test compound for 48 hours. Compounds are tested at a single concentration, which is 10^-5 M for most compounds. The reported endpoint is percent growth (GI% or GIPRCNT), where numbers from 0 - 100% represent growth inhibition, and numbers from -100% - 0 represent cell death. For example, a value of 40 represents 60% growth inhibition. A value of 0 means no net growth occurred over the course of the experiment. A value of -40 indicates 40% of cells at the beginning of the experiment died by the end of the experiment. A value of -100 means all cells are dead at the end of the experiment.
NCI-60 Human Tumor Cell Lines Screen was performed using the standard one-dose NCI protocol, which is described in more detail at https://dtp.cancer.gov/discovery_development/nci-60/default.htm.
Compounds with GIPRCNT values below 10 were considered active. Activity score was based on GIPRCNT using the following formula: […]
Score is 0 for GIPRCNT values of 100 or above, 50 for GIPRCNT values of 0, and 100 for GIPRCNT values of -100.

| Compound | growth |
| --- | --- |
| Cc1ccc(Nc2cccc3ccccc23)cc1 | 103% |
| COc1ccc2[nH]cc(C3(c4c[nH]c5ccc(OC)cc45)C(=O)Nc4ccc(F)cc43)c2c1 | 4.92% (active) |
| COc1ccc(-n2nc(C(=O)Nc3ccc(F)cc3)nc2-c2cc(OC)c(OC)c(OC)c2)cc1 | 98.4% |
| O=C(CSc1nc2c(n1Nc1ccccc1)-c1ccccc1SC2)Nc1nccs1 | 99.4% |
| CCN1C(=O)N(CC)C2C1NN=c1s/c(=C\c3ccco3)c(=O)n12 (stereo not given) | 12.9% |
| COc1cccc(NC(=O)OC(C)C)c1 | 105% |
| COc1cc(Cl)cc(-c2nn(C(=O)NCCN3CCOCC3)cc2-c2ccncc2)c1 | 56.1% |
| N=C(N)c1ccc(-c2ccc(-c3ccco3)o2)cc1F | 0.478% (active) |
| O=C1Nc2ccc(Br)cc2/C1=N/c1nc(-c2ccccc2)cs1 | 90.9% |
| COc1ccc(C(=O)C(CN(C)C)c2ccc(OC)cc2)cc1 (stereo not given) | 86.3% |
| CCOC(=O)c1ccc2c(c1)nc(-c1ccc(Cl)cc1)n2-c1cc(C(C)(C)C)[nH]n1 | 23.1% |
| NNC(=O)CSc1nc2scc(-c3ccccc3)c2c(=O)n1-c1ccccc1 | 110% |
| CCCCCN(CCCCC)C(=O)C(CCC(=O)O)NC(=O)c1ccc(Cl)c(Cl)c1 (stereo not given) | 106% |
| COc1cc2c(cc1OC)-c1cc(OC)c(OC)cc1C(CN(C)C)C2 (stereo not given) | 67.7% [100 µM] |
| S=C(Cc1ccccc1)N1CCN(c2ccccc2Cl)CC1 | 107% |
| CCCCc1nc(Cl)c(C2CC(c3ccc(S(N)(=O)=O)cc3)=NN2c2cc(Cl)cc(Cl)c2)[nH]1 (stereo not given) | 13.9% |
| CC(C)CC1NC(=O)C(CC(C)C)N(CO)C1=O (stereo not given) | 116% |
| CCCCCCCCCCCCNC(=O)N[C@H](C(=O)N[C@H]1/C=C/OCCNC(=O)/C=C/[C@H](C(C)C)NC1=O)C(C)C | 82.6% |
| Nc1c(C(=O)C[C@@H](N)CO)ccc2c1C(=O)CCO2 | 13% |
| COc1cc(-c2nn(C(=O)NCCN3CCN(C)CC3)cc2-c2ccncc2)ccc1Cl | 93.5% |

| Compound | growth |
| --- | --- |
| CN1C2CCC1/C(=C\c1ccc(F)cc1)C(=O)/C2=C/c1ccc(F)cc1 | 14.1% |
| CCCCOc1nc2ccc(C)cc2cc1/C=C/C(=O)/C=C(O)/C=C/c1cc2cc(C)ccc2nc1OCCCC | 106% |
| COc1cc(C2C(C#N)=C(N)Oc3cc4c(cc32)OCO4)cc2c1OCO2 (stereo not given) | 12.4% |
| O=C(Nc1cccc(N=Cc2c(O)ccc3ccccc23)c1)c1ccccc1 | 111% |
| CC(C)c1nc2ccccc2n1CC(=O)N/N=C/c1cccc(O)c1 | 102% |
| CC(C)CC(=O)C(CCc1ccccn1)C(C)C (stereo not given) | 107% |
| CC(C)(C)OC[C@@H]1N=C(c2ccc(Br)cc2)Nc2nc3ccccn3c2C1=O | 41.3% |
| CSC1=N/C(=C\c2cccc(OCc3ccc(Cl)cc3)c2)C(=O)N1 | 81.3% |
| CC(=O)Nc1c(Br)cc2c(c1Br)Cc1cc(Br)ccc1-2 | 38.8% |
| CC(C)CCSc1nc(Nc2ccccc2)c(C#N)c(-c2ccc(F)cc2)n1 | 6.55% (active) |
| C#CCO[C@H]1CC[C@H](OCC#C)[C@@H]2[C@H]1[C@H]1C[C@@H]3[C@@]4(C)CCC[C@@](C)(C(=O)OC)[C@@H]4CC[C@@]23C=C1C(C)C | 104% |
| CCOC(=O)C1OC2(CCCC2)OC1C(=O)OCC (stereo not given) | 116% |
| O=S1(=O)NCCN1CCNc1nccc(-c2c(-c3cccc(O)c3)nc3sccn23)n1 | 107% |
| COc1ccc(/C(C)=N/NC(=O)CSc2nc3ccccc3c(=O)n2CCc2ccc(S(N)(=O)=O)cc2)cc1 | -29.5% (active) |
| CC1(C)CN(CCNc2nccc(-c3c(-c4cccc(O)c4)nc4sccn34)n2)S(=O)(=O)N1 | 50.6% |
| CC(C)CCSc1nc(-c2ccc(F)cc2)c(C#N)c(N2CCCCC2)n1 | 93.1% |
| CCOC(=O)Nc1ccc2nc(Sc3ccc(Cl)cc3)sc2c1 | 25% |
| C#C[C@]1(O)CC[C@H]2[C@@H]3CC=C4c5sc(-c6cccc(Br)c6)nc5CC[C@]4(C)[C@H]3CC[C@@]21C | 78.1% |
| C/C(=N\Nc1ccc([N+](=O)[O-])cn1)c1ccc(N)cc1 | 110% |
| COc1ccc(/C=C/c2nc3ccccc3c(=O)n2-c2ccc(C#Cc3ccc(C(C)(C)C)cc3)cc2C)c(OC)c1 | 85% |
